Results from ChEMBL document CHEMBL2218924, “A broad activity screen in support of a chemogenomic map for kinase signalling research and drug discovery” (Biochem J, 2013).

Columns and labels:
[1] = target: Tyrosine-protein kinase Fer (Homo sapiens) (UniProt P16591); settings: at 10 µM
[2] = target: Tyrosine-protein kinase Fes/Fps (Homo sapiens) (UniProt P07332); settings: at 10 µM
[3] = target: Tyrosine-protein kinase Fgr (Homo sapiens) (UniProt P09769); settings: at 1 µM
[4] = target: Tyrosine-protein kinase Fgr (Homo sapiens) (UniProt P09769); settings: at 10 µM
[5] = target: Vascular endothelial growth factor receptor 1 (Homo sapiens) (UniProt P17948); settings: at 1 µM
[6] = target: Vascular endothelial growth factor receptor 1 (Homo sapiens) (UniProt P17948); settings: at 10 µM
[7] = target: Receptor-type tyrosine-protein kinase FLT3 (Homo sapiens) (UniProt P36888); settings: at 1 µM
[8] = target: Receptor-type tyrosine-protein kinase FLT3 (Homo sapiens) (UniProt P36888); settings: at 10 µM
[9] = target: Vascular endothelial growth factor receptor 3 (Homo sapiens) (UniProt P35916); settings: at 1 µM
[10] = target: Vascular endothelial growth factor receptor 3 (Homo sapiens) (UniProt P35916); settings: at 10 µM
[11] = target: Macrophage colony-stimulating factor 1 receptor (Homo sapiens) (UniProt P07333); settings: at 1 µM
[12] = target: Macrophage colony-stimulating factor 1 receptor (Homo sapiens) (UniProt P07333); settings: at 10 µM
[13] = target: Tyrosine-protein kinase Fyn (Homo sapiens) (UniProt P06241); settings: at 1 µM
[14] = target: Tyrosine-protein kinase Fyn (Homo sapiens) (UniProt P06241); settings: at 10 µM
[15] = target: T1, Mitogen-activated protein kinase kinase kinase kinase 2 (Homo sapiens) (UniProt Q12851); settings: at 10 µM
T1 sequence (whole entry): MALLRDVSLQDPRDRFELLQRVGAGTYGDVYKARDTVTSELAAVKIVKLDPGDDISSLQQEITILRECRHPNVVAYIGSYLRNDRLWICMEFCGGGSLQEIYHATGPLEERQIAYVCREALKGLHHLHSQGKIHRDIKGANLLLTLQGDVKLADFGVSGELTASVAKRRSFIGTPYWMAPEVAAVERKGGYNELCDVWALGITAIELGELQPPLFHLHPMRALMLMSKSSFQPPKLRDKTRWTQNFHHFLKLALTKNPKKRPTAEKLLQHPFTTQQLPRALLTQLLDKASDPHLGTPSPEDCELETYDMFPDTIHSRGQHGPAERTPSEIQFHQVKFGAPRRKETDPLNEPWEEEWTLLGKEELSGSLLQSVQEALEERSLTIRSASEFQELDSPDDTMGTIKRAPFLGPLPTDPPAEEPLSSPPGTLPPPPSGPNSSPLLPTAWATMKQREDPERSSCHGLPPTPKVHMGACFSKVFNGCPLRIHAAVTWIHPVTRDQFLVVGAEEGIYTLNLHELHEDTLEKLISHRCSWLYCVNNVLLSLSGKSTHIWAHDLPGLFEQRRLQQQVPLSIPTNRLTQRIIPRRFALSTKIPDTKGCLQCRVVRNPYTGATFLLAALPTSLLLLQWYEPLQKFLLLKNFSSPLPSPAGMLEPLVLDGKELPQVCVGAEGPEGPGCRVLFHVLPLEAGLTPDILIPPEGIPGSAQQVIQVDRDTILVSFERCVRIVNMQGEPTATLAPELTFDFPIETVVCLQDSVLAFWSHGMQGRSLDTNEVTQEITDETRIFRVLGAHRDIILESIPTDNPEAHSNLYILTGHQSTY

[16] = target: G protein-coupled receptor kinase 5 (Homo sapiens) (UniProt P34947); settings: at 10 µM
[17] = target: G protein-coupled receptor kinase 6 (Homo sapiens) (UniProt P43250); settings: at 10 µM
[18] = target: T2, Rhodopsin kinase GRK7 (Homo sapiens) (UniProt Q8WTQ7); settings: at 1 µM
T2 sequence (whole entry): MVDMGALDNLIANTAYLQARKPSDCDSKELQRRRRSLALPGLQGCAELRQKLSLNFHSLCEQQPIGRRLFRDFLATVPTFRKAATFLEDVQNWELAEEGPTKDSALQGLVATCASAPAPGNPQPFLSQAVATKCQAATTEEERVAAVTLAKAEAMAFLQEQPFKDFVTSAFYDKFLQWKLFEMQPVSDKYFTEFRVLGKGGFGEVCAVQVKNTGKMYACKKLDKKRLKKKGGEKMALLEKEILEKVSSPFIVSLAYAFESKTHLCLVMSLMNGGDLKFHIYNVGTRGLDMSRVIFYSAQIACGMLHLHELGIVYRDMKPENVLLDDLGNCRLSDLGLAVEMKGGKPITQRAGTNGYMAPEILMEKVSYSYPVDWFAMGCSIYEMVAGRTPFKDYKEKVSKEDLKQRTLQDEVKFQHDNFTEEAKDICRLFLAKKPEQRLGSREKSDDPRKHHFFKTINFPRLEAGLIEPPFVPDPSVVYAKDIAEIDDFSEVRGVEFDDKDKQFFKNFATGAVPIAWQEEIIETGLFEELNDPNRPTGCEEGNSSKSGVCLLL

[19] = target: Tyrosine-protein kinase Fes/Fps (Homo sapiens) (UniProt P07332); settings: at 1 µM
[20] = target: T1, Mitogen-activated protein kinase kinase kinase kinase 2 (Homo sapiens); settings: at 1 µM

Chain of Tyrosine-protein kinase Fyn (Homo sapiens) (P06241 2-537 limits assumed): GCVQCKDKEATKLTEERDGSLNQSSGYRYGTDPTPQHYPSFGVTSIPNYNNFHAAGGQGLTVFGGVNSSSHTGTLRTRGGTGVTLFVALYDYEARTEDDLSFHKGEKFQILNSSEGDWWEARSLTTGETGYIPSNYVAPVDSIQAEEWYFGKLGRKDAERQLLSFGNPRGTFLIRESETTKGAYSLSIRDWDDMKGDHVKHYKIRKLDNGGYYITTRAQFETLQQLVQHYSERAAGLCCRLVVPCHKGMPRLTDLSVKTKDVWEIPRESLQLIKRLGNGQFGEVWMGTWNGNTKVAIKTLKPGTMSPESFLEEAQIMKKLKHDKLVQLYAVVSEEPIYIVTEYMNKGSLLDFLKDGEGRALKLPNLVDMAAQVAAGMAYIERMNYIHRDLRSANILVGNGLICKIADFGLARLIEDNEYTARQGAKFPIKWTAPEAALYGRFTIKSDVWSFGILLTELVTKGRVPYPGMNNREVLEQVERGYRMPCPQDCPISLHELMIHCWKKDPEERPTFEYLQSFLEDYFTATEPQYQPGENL
Chain of Vascular endothelial growth factor receptor 3 (Homo sapiens) (P35916 whole entry): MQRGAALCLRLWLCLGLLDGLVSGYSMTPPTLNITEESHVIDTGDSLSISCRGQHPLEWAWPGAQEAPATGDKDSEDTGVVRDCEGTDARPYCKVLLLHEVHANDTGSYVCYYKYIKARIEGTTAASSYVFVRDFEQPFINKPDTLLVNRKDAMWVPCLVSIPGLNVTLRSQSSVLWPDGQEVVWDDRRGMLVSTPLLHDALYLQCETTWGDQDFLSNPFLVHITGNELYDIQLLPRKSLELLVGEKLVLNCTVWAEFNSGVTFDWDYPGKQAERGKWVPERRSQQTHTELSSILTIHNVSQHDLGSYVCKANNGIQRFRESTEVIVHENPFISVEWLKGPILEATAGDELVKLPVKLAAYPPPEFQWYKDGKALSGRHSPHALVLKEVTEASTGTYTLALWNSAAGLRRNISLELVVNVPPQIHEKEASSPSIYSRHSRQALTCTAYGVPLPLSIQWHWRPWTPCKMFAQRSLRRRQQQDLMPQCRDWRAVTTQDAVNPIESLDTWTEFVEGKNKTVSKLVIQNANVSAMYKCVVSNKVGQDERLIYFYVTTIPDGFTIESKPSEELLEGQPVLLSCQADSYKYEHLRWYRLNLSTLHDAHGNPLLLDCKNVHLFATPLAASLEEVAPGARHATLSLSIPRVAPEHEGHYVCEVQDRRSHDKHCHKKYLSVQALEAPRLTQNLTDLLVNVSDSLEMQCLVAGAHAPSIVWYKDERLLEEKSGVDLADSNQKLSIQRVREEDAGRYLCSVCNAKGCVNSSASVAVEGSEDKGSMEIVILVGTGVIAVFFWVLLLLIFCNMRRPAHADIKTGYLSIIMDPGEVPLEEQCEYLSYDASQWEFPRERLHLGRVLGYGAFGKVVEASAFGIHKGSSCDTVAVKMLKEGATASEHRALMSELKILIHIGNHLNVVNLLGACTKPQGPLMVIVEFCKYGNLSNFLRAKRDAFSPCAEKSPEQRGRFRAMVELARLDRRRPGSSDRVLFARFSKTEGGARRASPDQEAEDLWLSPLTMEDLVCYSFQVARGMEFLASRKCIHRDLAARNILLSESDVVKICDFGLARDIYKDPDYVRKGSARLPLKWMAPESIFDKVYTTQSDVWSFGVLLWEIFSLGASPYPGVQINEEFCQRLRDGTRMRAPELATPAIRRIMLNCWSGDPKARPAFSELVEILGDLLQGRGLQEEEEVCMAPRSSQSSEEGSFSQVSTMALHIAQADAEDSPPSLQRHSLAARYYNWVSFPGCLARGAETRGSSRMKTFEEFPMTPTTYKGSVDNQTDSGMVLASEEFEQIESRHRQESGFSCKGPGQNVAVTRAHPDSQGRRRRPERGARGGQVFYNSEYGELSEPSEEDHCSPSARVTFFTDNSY
Chain of G protein-coupled receptor kinase 6 (Homo sapiens) (P43250 whole entry, looked up): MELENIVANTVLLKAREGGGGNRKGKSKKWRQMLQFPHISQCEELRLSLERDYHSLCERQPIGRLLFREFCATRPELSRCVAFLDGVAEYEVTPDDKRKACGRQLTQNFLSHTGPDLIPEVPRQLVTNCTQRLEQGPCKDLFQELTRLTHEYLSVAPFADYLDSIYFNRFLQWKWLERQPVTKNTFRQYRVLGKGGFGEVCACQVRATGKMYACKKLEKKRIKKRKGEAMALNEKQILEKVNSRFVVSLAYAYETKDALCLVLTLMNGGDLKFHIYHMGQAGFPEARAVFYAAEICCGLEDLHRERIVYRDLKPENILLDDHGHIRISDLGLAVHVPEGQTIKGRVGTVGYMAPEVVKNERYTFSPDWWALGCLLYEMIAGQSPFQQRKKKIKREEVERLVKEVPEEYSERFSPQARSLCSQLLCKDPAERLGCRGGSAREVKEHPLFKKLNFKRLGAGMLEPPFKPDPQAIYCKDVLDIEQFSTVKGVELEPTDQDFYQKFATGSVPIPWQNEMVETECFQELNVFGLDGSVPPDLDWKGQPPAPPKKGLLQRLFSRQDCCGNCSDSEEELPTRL
Chain of Tyrosine-protein kinase Fes/Fps (Homo sapiens) (P07332 whole entry): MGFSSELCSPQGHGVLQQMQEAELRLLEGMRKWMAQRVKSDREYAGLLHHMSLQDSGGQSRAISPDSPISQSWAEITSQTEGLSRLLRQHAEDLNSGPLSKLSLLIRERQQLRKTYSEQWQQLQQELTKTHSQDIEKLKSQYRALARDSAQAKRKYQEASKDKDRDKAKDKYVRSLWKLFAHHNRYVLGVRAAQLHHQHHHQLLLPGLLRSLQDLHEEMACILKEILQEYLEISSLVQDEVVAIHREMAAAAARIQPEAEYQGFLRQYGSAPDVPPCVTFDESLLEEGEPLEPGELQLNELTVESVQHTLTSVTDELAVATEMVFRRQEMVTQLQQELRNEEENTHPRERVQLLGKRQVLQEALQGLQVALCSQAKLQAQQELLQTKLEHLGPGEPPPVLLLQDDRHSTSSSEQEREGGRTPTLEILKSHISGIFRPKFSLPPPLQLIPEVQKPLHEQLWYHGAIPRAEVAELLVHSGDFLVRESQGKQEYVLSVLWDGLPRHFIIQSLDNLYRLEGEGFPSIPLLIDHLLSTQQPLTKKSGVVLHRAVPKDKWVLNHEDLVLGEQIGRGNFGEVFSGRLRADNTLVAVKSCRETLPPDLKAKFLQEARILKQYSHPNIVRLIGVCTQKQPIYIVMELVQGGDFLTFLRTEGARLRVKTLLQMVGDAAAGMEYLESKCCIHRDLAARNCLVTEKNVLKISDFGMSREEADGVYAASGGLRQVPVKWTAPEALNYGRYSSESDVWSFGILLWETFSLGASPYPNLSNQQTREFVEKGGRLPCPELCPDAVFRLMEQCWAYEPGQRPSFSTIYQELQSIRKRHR
Chain of Receptor-type tyrosine-protein kinase FLT3 (Homo sapiens) (P36888 whole entry): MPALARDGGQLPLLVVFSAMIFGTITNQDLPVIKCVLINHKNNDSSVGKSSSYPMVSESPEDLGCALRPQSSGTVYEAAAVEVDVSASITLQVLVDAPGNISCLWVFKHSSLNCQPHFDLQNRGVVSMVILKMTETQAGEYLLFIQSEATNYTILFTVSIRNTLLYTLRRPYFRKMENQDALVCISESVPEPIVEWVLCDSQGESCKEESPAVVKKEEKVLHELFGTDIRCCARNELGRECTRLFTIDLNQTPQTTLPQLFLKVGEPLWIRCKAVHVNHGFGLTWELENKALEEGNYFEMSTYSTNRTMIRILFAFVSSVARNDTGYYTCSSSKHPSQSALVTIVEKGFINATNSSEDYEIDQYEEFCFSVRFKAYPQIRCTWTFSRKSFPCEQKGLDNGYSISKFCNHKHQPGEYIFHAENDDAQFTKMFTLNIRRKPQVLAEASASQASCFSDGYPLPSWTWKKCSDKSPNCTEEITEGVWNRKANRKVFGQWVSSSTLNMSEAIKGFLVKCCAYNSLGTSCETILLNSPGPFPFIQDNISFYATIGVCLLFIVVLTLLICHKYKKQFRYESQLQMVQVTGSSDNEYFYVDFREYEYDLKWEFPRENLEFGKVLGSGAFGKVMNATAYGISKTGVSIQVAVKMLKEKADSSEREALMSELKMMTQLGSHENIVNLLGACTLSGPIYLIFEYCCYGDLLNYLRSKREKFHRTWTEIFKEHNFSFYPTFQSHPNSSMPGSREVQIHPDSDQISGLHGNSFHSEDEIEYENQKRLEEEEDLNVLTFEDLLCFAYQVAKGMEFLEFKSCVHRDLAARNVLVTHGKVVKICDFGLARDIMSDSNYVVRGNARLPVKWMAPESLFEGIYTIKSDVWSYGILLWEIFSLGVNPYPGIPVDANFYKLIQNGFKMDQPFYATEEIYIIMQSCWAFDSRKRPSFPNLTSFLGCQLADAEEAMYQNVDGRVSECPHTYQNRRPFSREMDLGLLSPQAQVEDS
Chain of Tyrosine-protein kinase Fgr (Homo sapiens) (P09769 2-529 limits assumed): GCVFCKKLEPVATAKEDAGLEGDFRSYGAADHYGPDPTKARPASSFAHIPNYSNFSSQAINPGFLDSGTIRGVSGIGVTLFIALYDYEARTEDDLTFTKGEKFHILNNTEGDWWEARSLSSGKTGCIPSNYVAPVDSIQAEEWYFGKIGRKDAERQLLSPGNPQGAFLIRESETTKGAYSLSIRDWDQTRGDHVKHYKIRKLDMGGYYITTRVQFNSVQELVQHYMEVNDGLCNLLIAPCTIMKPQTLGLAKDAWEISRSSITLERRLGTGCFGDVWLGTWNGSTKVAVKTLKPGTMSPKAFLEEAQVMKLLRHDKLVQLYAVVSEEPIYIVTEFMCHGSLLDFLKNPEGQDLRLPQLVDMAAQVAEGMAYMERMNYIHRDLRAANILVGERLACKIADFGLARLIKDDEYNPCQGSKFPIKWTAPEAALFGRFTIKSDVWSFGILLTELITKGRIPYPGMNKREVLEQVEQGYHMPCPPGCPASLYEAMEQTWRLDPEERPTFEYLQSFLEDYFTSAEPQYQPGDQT

Row | SMILES | residual activity [1] [%] | residual activity [2] [%] | residual activity [3] [%] | residual activity [4] [%] | residual activity [5] [%] | residual activity [6] [%] | residual activity [7] [%] | residual activity [8] [%] | residual activity [9] [%] | residual activity [10] [%] | residual activity [11] [%] | residual activity [12] [%] | residual activity [13] [%] | residual activity [14] [%] | residual activity [15] [%] | residual activity [16] [%] | residual activity [17] [%] | residual activity [18] [%] | residual activity [19] [%] | residual activity [20] [%]
1 | COc1cc2ncnc(Nc3ccc(NC(=O)c4ccccc4)cc3)c2cc1OC | 94 | 90 | 71 | 25 | 101 | 72 | 97 | 92 | 76 | 14 | 84 | 79 | 100 | 48 | 70 | 89 | 94 | 110 | – | –
2 | NC(=O)c1ccc2[nH]c(-c3ccc(Oc4ccc(Cl)cc4)cc3)nc2c1 | 89 | 87 | 99 | 90 | 82 | 39 | 65 | 27 | 69 | 22 | 84 | 59 | 78 | 86 | 10 | 88 | 80 | 89 | 97 | 44
3 | N#CCCc1ccc2c(c1)-c1[nH]c3ccc([N+](=O)[O-])cc3c1CC(=O)N2 | – | 5 | 15 | 6 | 24 | 11 | 19 | 8 | 10 | 2 | 24 | 19 | 17 | 1 | 2 | – | – | – | 16 | 2
4 | Cc1cc2ncc(-c3ccccc3)nc2cc1C | – | 93 | – | 91 | 85 | 83 | 47 | 25 | 58 | 26 | 36 | 6 | 98 | 27 | 90 | 102 | 101 | 102 | 107 | 98
5 | Cc1cc(Nc2nc(-c3ccccc3)nc3ccccc23)n[nH]1 | 6 | 21 | 18 | 2 | 0 | 1 | 2 | 1 | 0 | 1 | 4 | 0 | 2 | -2 | 6 | – | 65 | 55 | 58 | 38
6 | COc1cc2ncc(-c3ccccc3)nc2cc1OC | 99 | 87 | – | – | 95 | 67 | 57 | 16 | 71 | 17 | 30 | 7 | – | 84 | 90 | – | 91 | – | 126 | 96
7 | COc1ccc(C(=O)Nc2sc3c(c2C(N)=O)CCCC3)cc1OC | 91 | – | 110 | 93 | 72 | 81 | 32 | 35 | 10 | 12 | 39 | 43 | 79 | 95 | 81 | 93 | 84 | 92 | 123 | 81
8 | C[C@@H](N)[C@H]1CC[C@H](C(=O)Nc2ccncc2)CC1 | – | 108 | 103 | 90 | 118 | 108 | 97 | 95 | 100 | 104 | 98 | 110 | 111 | 112 | 88 | 90 | 106 | 97 | 108 | –
9 | N#Cc1cnc2cnc(NCc3cccnc3)cc2c1Nc1ccc(F)c(Cl)c1 | 95 | 12 | 11 | 4 | 14 | 7 | 2 | 0 | 8 | 2 | 58 | 60 | 87 | 74 | 3 | 91 | – | 120 | 19 | –
